Measured values published in PubChem BioAssay AID1030 (National Center for Advancing Translational Sciences (NCATS), 2008).
About 16,000 (7.3%) of roughly 220,000 compounds were called active. Inconclusive results (about 25%) are left out. Calls come from the whole dose curve; as a rule, active = well fitted inhibition curve with a large enough effect (not every such curve was filed as active); inconclusive = small, poorly fitted or top-dose-only effect, or another doubt; inactive = no such curve, though single readings can be large or run the other way. Shown is part of a subset that was picked to be rich in actives. Entries that show only a call come without a potency.

Biological target: Aldehyde dehydrogenase 1A1 (Homo sapiens) (UniProt P00352)
Sequence (P00352 whole entry, looked up): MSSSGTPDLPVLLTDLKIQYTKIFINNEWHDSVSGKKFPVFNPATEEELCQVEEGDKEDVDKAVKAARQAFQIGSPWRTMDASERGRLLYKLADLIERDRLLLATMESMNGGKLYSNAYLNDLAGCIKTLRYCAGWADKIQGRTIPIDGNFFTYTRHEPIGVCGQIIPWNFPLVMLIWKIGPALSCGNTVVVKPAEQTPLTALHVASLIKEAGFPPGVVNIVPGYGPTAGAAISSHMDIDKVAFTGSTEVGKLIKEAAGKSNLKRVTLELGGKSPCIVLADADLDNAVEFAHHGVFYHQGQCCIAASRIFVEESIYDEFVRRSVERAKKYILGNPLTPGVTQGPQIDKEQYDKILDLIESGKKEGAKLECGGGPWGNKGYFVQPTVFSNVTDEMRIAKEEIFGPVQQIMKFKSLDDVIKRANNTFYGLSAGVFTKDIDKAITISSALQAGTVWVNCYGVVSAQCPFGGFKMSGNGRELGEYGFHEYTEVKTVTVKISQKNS
Experiment: qHTS Assay for Inhibitors of Aldehyde Dehydrogenase 1 (ALDH1A1)
Conditions: Purified ALDH1A1, NADH fluorescence, propionaldehyde substrate; series mostly up to 75.3 µM
Potency is the fitted concentration of half-maximal effect.

Compound	Potency
Cc1cc(C(=O)COC(=O)CNC(=O)c2ccc(F)cc2)c(C)n1Cc1ccco1	inactive
CSc1ncccc1C(=O)Nc1nc2ccc(F)cc2s1	inactive
Cc1ccc(C(=O)OC2CCCN(C)C2)cc1 (configuration not stated)	inactive
CCO[C@H]1OC(C(=O)NCc2ccccc2)=C[C@@H](c2coc3ccccc3c2=O)[C@@H]1CCCO	inactive
CN(C(=O)COc1ncnc2c1cnn2-c1ccccc1)C1CCCCC1	inactive
Cc1ccc(S(=O)(=O)/N=C(\N)c2ccc(F)cc2)cc1	inactive
CCOc1cccc(/C(O)=C2/C(=O)C(=O)N(CCOC)C2c2ccncc2)c1 (configuration not stated)	inactive
O=C(N/N=C\c1ccc(Br)cc1)c1ccc(Cn2cccn2)o1	inactive
OCCC1CN(Cc2cccn2-c2nccs2)CCN1CCc1ccccc1 (configuration not stated)	inactive
Cc1ccc(OCCCn2c(=O)oc3ccccc32)cc1	inactive
Cc1nnc(SCC(=O)N2CCc3ccccc32)n1-c1ccccc1	inactive
S=c1[nH]nc(Nc2ccccc2)s1	6.31 µM (active)
N/C(=N\OC(=O)COc1ccc([N+](=O)[O-])cc1)c1ccc(Br)cc1	inactive
O=C(CO/N=C/c1ccccc1OC(F)F)NC1CCCC1	inactive
O=c1oc(/C=C/c2ccccc2)nc2ccccc12	inactive
O=C(CN1CCOCC1)Nc1ccccc1	inactive
Cn1ccc(NC(=O)Nc2ccc(Cl)cc2)n1	inactive
CN(CCOc1ccccc1)Cc1nc2cc(Cl)ccc2c(=O)[nH]1	inactive
Cc1nc(Cl)c2oc3ccccc3c2n1	inactive
Cc1cc(C)nc(Nc2ncn[nH]2)n1	inactive
CCS(=O)(=O)c1ccc2oc(SCC(=O)N3c4ccccc4CC3C)nc2c1 (configuration not stated)	28.2 µM (active)
Cc1cccc(C(=O)NNC(=O)c2cccc([N+](=O)[O-])c2)c1	inactive
Cc1noc(C)c1-c1nc(CSc2ccc(Cl)cc2)no1	inactive
CCOC(=O)N1CCN(Cc2nc(Cc3cccc(C(F)(F)F)c3)no2)CC1	inactive
CCOC(=O)C(NC(C)=O)C(=O)Nc1ccc(OC)cc1 (configuration not stated)	inactive
Cc1ccccc1-c1ccc(C(=O)O)s1	inactive

Compound	Potency
Cc1cc(NC(=O)CN2C(=O)NC(CCc3ccccc3)C2=O)no1 (configuration not stated)	inactive
CCOC(=O)c1cc2ccccc2nc1C	inactive
COc1c2c(cc3occ(-c4ccc5c(c4)OCO5)c(=O)c13)OC(C)(C)C=C2	14.1 µM (active)
CCCN(CCC)c1ccc(C(O)c2nnc(-c3ccccc3)o2)cc1 (configuration not stated)	inactive
CCC(=O)Nc1cccc(NC(=O)c2cccnc2)c1	inactive
CCCCCCC(=O)N(O)C1CC(=O)N(c2ccccc2)C1=O (configuration not stated)	0.316 µM (active)
CNC(=O)CN1C(=O)c2ccccc2S1(=O)=O	inactive
COc1cc(OC)cc(-c2nnc(SCC(=O)Nc3ccc(C(=O)O)cc3)s2)c1	inactive
C=CCC1(CC=C)CCCN1C(=O)CC1C(=O)NCCN1Cc1ccccc1OC (configuration not stated)	inactive
COC(=O)CNC(=O)c1ccccc1F	inactive
O=C(c1ccco1)N1CCN(c2cccc(Cl)c2)CC1	inactive
COCC(C)NC(=O)COc1nncc2ccccc12 (configuration not stated)	inactive
O=C(Nc1ccccc1)c1ccc2c(c1)OCO2	inactive
COc1ccc(/C=C2\SC(=S)N(CC(=O)NNC(=O)c3ccncc3)C2=O)cc1	inactive
CCC1(CC)NC(=O)N(CC(=O)OCC(=O)NC(=O)c2ccccc2)C1=O	inactive
O=C1N(Cc2ccc3c(c2)OCO3)c2ccccc2C1(O)c1c[nH]c2ccccc12 (configuration not stated)	3.16 µM (active)
COCCNS(=O)(=O)c1cc(Br)ccc1OC	inactive
COc1ccccc1NC(=O)C1=C(C)Nc2nnnn2C1c1cccc(Br)c1 (configuration not stated)	inactive
COc1ccc(NC(=O)c2sc(N)nc2-c2ccccc2)cc1	inactive
CCN(C(=O)Cc1nc(N)n[nH]1)C1(C(=O)Nc2ccccc2)CCCCC1	inactive
CCCCCCCCCCCCC(NC(C)=O)(C(=O)OCC)C(=O)OCC	inactive
O=C(NC(=S)Nc1ccc(S(=O)(=O)Nc2ncccn2)cc1)c1cccc(Br)c1	10 µM (active)
O=C(Nc1nc(-c2ccc3c(c2)OCO3)cs1)c1ccncc1	inactive
C/C=C1\C2C=C(C)CC1(N)c1ccc(=O)[nH]c1C2 (configuration not stated)	inactive
CCCCN(C(=O)c1ccc(OC(F)(F)F)cc1)c1c(N)n(CCC)c(=O)[nH]c1=O	inactive
C[C@@H](Nc1nc(-c2ccccc2)nc2c1oc1ccccc12)C(=O)O	7.08 µM (active)

Compound	Potency
O=C1CCCN1CCCNC(=S)Nc1ccc(F)c(Cl)c1	inactive
COc1cccc(N2C(=O)C3CCCN3C2c2ccc(F)cc2)c1 (configuration not stated)	inactive
COC(=O)c1ccc(CN2CCC(CO)(Cc3ccc(OC)cc3)CC2)cc1	inactive
Cc1nnc(SCC(=O)N2CCN(c3ccccc3)CC2)n1-c1ccccc1	inactive
Cn1nnc2cc(C(=O)NCCC3=CCCCC3)ccc21	inactive
N#C/C(=C/c1cccc([N+](=O)[O-])c1)c1nnc2n1CCCCC2	20 µM (active)
O=C(c1ccccc1Cl)N(Cc1ccccc1F)N1C(=O)CCCC1=O	inactive
O=C(COc1ccccc1[N+](=O)[O-])NC1CC1	inactive
Cc1ccc(SCCC(=O)NCc2ccccn2)cc1	inactive
Clc1cccc(N=C2NN=C(c3ccc4c(c3)OCCO4)CS2)c1	28.2 µM (active)
Cc1ccc(SCC(=O)c2sc(-c3ccccc3)nc2C)cc1	inactive
COc1ccc(C(=O)NNC(=S)NC(=O)c2ccccc2[N+](=O)[O-])cc1	inactive
CC(C)(C)n1nc2c(c1NC(=O)c1cc3ccccc3o1)CSC2	inactive
Oc1ccccc1/C=N/n1c(-c2cccs2)n[nH]c1=S	15.8 µM (active)
O=C(CNS(=O)(=O)c1cccc(C(F)(F)F)c1)Nc1ccccc1F	31.6 µM (active)
COCC1CCCN(Cc2cn[nH]c2-c2cc3ccccc3o2)C1 (configuration not stated)	inactive
CCOc1ccc(C(=O)NC2CCN(CC(=O)NCc3cccs3)CC2)cc1	inactive
Cc1c(/C=N\NC(=O)c2cc3ccccc3o2)c2ccccc2n1C	inactive
O=C(Nc1ccc(S(=O)(=O)N2CCc3ccccc3C2)cc1)c1ccccc1	inactive
Cc1c(O)cc(O)c2c(=O)c(-c3ccc(O)cc3)coc12	25.1 µM (active)
COc1ccc(C2c3[nH]c4ccccc4c3CCN2CCCn2cccn2)cc1C (configuration not stated)	inactive
O=C(O)CCSc1nnc(-c2ccccc2)n1-c1ccccc1	inactive
Cc1ccc(CC2CC(=O)N(c3ccc4c(c3)OCCO4)C2=O)cc1 (configuration not stated)	inactive
CCc1n[nH]c(=S)n1/N=C/c1c[nH]c2ccc(Br)cc12	inactive
COCCNC(=O)NC(=O)COC(=O)C1(c2ccc(Cl)cc2)CC1	inactive
CC(C)[C@H](NC(=O)c1ccc(F)cc1)C(=O)OCC(=O)NC(=O)c1cccn1C	inactive

Compound	Potency
COc1ccc2[nH]cc(CCNc3ncnc4ccc(-c5ccc(C(=O)N(C)C)cc5)cc34)c2c1	25.1 µM (active)
Cc1ccc(NC(=O)c2oc(=O)c3ccccc3c2-c2ccccc2)c(C)c1	inactive
CCCC(=O)Nc1cccc(NC(=S)NC(=O)C(C)Oc2ccc(Cl)cc2Cl)c1 (configuration not stated)	10 µM (active)
CCN(CC)C(=O)CS(=O)CC(=O)Nc1cc(OCCOC)c(Cl)cc1Cl (configuration not stated)	inactive
NC(=O)c1ccsc1NC(=O)c1ccco1	25.1 µM (active)
O=C(O)C1CCN(C(=O)c2cc(F)cc3c2OCOC3)CC1	inactive
NCCC(=O)c1ccccc1N	inactive
[O-][n+]1onc2c1CCc1[nH]c(-c3ccccc3)nc1-2	inactive
COCCCNC(=O)c1c(F)c(F)c(F)c(F)c1F	inactive
Cc1cc(Cl)ccc1OCc1nc(-c2ccncc2)no1	inactive
CC1=C(C(=O)Nc2ccccc2)C(c2cccs2)C(C#N)=C(SCC#N)N1 (configuration not stated)	22.4 µM (active)
COc1cc([C@H](Cc2ccccc2)NC(C)=O)oc(=O)c1	inactive
CCCNC(=S)N1CCCC(c2nc3ccccc3[nH]2)C1 (configuration not stated)	inactive
CCn1c(=S)[nH]c2sc3c(c2c1=O)CCCCC3	22.4 µM (active)
O=C1CC(Sc2ncn[nH]2)C(=O)N1c1ccccc1 (configuration not stated)	1.12 µM (active)
C=CCC(C)(O)c1ccco1 (configuration not stated)	inactive
CCCCC/C=C\C/C=C\CCCCCCCCCC(=O)NCC(=O)O	inactive
COc1ccc(/C=C/C(=O)c2ccc(NS(=O)(=O)c3ccc(C)cc3)cc2)cc1O	inactive
Fc1ccc2nc(N3CCCCC3)sc2c1	inactive
O=C(c1ccc(CN2CCOCC2)cc1)N1CCN(c2ccccc2F)CC1	inactive
O=C(O)Cc1ccc(-c2ccccc2)cc1	inactive
COc1ccc(-c2cc(C(=O)NCCCn3ccnc3)no2)cc1	inactive
Cn1nnnc1NCc1ccc(Cl)c(Cl)c1	inactive
O=C(CSc1nncs1)NC1CCCc2ccccc21 (configuration not stated)	inactive
